Measurements from PubChem BioAssay (NCI).
Compounds without any hit were thinned out: in the full panel of roughly 79,000, 15% have a hit. The source made the active and inactive calls. Cut-off read from the data, not from the text of the source: active = growth inhibition above about 70%; inactive = the rest.

How the values were obtained:
[1] = NCI Yeast Anticancer Drug Screen. Data for the wt1 strain (AID 149);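 note: 0% = growth of vehicle-treated wt1 cultures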; details: S. cerevisiae wt1 strain (SPY 50644) growth inhibition, active compounds read high
Summary of the method: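 wt1 yeast, compound-treated; % growth inhibition vs vehicle control.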

[2] = NCI Yeast Anticancer Drug Screen. Data for the rad50EPP+ strain (AID 151);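 note: 0% = growth of vehicle-treated control cultures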; details: S. cerevisiae rad50 mutant strain, active compounds read high
Summary of the method: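 Yeast strain carrying rad50 alteration (rad50EPP+) exposed to compounds; growth inhibition measured relative to vehicle-treated controls.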

[3] = NCI Yeast Anticancer Drug Screen. Data for the mgt1 strain (AID 153); details: S. cerevisiae mgt1 mutant growth inhibition, active compounds read high
Summary of the method: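 Yeast mgt1 strain (DNA repair/cell-cycle alteration panel) exposed to compounds; growth inhibition measured relative to vehicle-treated controls.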

[4] = NCI Yeast Anticancer Drug Screen. Data for the rad50 strain (AID 155);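 note: 0% = growth of vehicle-only cultures of the same strain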; details: S. cerevisiae rad50 strain growth inhibition, active compounds read high
Summary of the method: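 Genetically altered yeast (DNA repair pathway); compound treatment; growth inhibition vs vehicle ctrl.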

[5] = NCI Yeast Anticancer Drug Screen. Data for the mec2-1 strain (AID 157); details: S. cerevisiae mec2-1 strain, active compounds read high
Summary of the method: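 mec2-1 yeast strain, carrying an alteration in DNA damage repair or cell cycle control, was exposed to compounds; growth inhibition was measured relative to vehicle-treated controls.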

[6] = NCI Yeast Anticancer Drug Screen. Data for the rad14 strain (AID 159);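 note: 0% = growth of vehicle-treated control cultures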; details: S. cerevisiae rad14 strain growth inhibition, active compounds read high
Summary of the method: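 Test compounds were applied to a repair-deficient yeast strain. Its growth was then compared with that of cultures given vehicle alone, and inhibition was expressed relative to those controls.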

[7] = NCI Yeast Anticancer Drug Screen. Data for the sgs1 mgt1 strain (AID 161);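 note: 0% = growth of cultures given vehicle only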; details: S. cerevisiae sgs1 mgt1 strain, active compounds read high
Summary of the method: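 Growth of a repair-deficient yeast mutant was monitored after compound treatment and expressed as inhibition relative to vehicle-treated cultures.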

[8] = NCI Yeast Anticancer Drug Screen. Data for the CLN2oe strain (AID 163);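 note: 0% = growth of vehicle-only control cultures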; details: S. cerevisiae CLN2oe strain, active compounds read high
Summary of the method: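 Yeast cells carrying a defined cell-cycle control alteration were exposed to test compounds. Growth inhibition was scored against vehicle-treated control cultures.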

[9] = NCI Yeast Anticancer Drug Screen. Data for the cln2 rad14 strain (AID 165);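 note: 0% = growth equal to vehicle treated cultures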; details: S. cerevisiae cln2 rad14 strain, active compounds read high
Summary of the method: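 Yeast carrying cln2 and rad14 alterations (cell cycle control and DNA damage repair) were exposed to compounds. Growth inhibition was measured against vehicle-treated controls.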

[10] = NCI Yeast Anticancer Drug Screen. Data for the bub3 strain (AID 167); details: S. cerevisiae bub3 mutant strain, active compounds read high
Summary of the method: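 Yeast carrying a defined mutation is treated with each compound, and growth is compared with that of vehicle-exposed cells to give inhibition.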

[11] = NCI Yeast Anticancer Drug Screen. Data for the wt2 strain (AID 169);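 note: 0% = growth of vehicle-treated yeast cultures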; details: S. cerevisiae wt2 strain growth inhibition, active compounds read high
Summary of the method: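 Yeast cells were exposed to test compounds, and growth inhibition was measured relative to vehicle-treated controls.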

[12] = NCI Yeast Anticancer Drug Screen. Data for the mlh1 strain (AID 171);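 note: 0% = growth of vehicle-treated control cultures of the same strain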; details: S. cerevisiae mlh1 strain growth inhibition, active compounds read high
Summary of the method: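 Yeast carrying a defined genetic alteration in DNA damage repair or cell cycle control were exposed to test compounds. Growth inhibition was measured relative to vehicle-treated controls.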

[13] = NCI Yeast Anticancer Drug Screen. Data for the sgs1 strain (AID 173);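 note: 0% = growth of vehicle-only control cultures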; details: S. cerevisiae sgs1 mutant, active compounds read high
Summary of the method: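 Yeast mutant strains carrying defined defects in DNA damage repair or cell cycle control were exposed to test compounds. Growth inhibition was scored against vehicle-treated controls.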

[14] = NCI Yeast Anticancer Drug Screen. Data for the mlh1 rad18 strain (AID 175); details: S. cerevisiae mlh1 rad18 strain growth inhibition, active compounds read high
Summary of the method: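 Growth inhibition of the yeast strain was measured after compound exposure and expressed relative to vehicle-treated controls. The strain carries defined defects in DNA damage repair.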

[15] = NCI Yeast Anticancer Drug Screen. Data for the rad18 strain (AID 177); details: S. cerevisiae rad18 mutant growth inhibition, active compounds read high
Summary of the method: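 Yeast carrying a defined DNA damage repair alteration were exposed to compounds. Growth inhibition was expressed relative to vehicle-treated controls.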

[16] = NCI Yeast Anticancer Drug Screen. Data for the rad52 strain (AID 147);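 note: 0% = growth of vehicle-treated control cultures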; details: S. cerevisiae rad52 mutant growth inhibition, active compounds read high
Summary of the method: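 Yeast strain carrying a DNA damage repair alteration was exposed to test compounds. Growth inhibition was measured relative to vehicle-treated controls.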

[17] = at 5.0 µM (retest, dose inferred, filed as 0.5)
[18] = at 50.0 µM (retest, dose inferred, filed as 5.0)

Measured: growth inhibition

CC(=O)OC1CCC2(C)C(=CC(C3C=C4CC(OC(C)=O)CCC4(C)C4=C3C3CC5OC6(CCC(C)CO6)C(C)C5C3(C)CC4)C3=C2CCC2(C)C3CC3OC4(CCC(C)CO4)C(C)C32)C1 (stereo not drawn)
inactive: [1]; at 1.2 µM 1% | [1]; at 3.7 µM -1% | [1]; at 11.0 µM 0% | [1]; at 33.0 µM 9% | [1]; at 100.0 µM 11% | [2]; at 1.2 µM 1% | [2]; at 3.7 µM 2% | [2]; at 11.0 µM 25% | [2]; at 33.0 µM 65% | [3]; at 1.2 µM 1% | [3]; at 3.7 µM -3% | [3]; at 11.0 µM -2% | [3]; at 33.0 µM 24% | [4]; at 1.2 µM 0% | [4]; at 3.7 µM 1% | [4]; [17] -7% | [4]; at 11.0 µM 2% | [4]; at 33.0 µM 6% | [4]; [18] 45% | [4]; at 100.0 µM 64% | [5]; at 1.2 µM -2% | [5]; at 3.7 µM 0% | [5]; [17] -12% | [5]; at 11.0 µM 1% | [5]; at 33.0 µM 9% | [5]; [18] 33% | [5]; at 50.0 µM 45% | [6]; at 1.2 µM 1% | [6]; at 3.7 µM 0% | [6]; at 11.0 µM 4% | [6]; at 33.0 µM 13% | [7]; [17] -10% | [7]; [18] 64% | [8]; at 1.2 µM -3% | [8]; at 3.7 µM -8% | [8]; at 11.0 µM -8% | [8]; at 33.0 µM -7% | [8]; at 100.0 µM 53% | [9]; [17] 37% | [9]; [18] 60% | [9]; at 50.0 µM -4.25% | [10]; at 1.2 µM 0% | [10]; at 3.7 µM -1% | [10]; [17] -2% | [10]; at 11.0 µM -3% | [10]; at 33.0 µM 2% | [10]; [18] 69% | [10]; at 100.0 µM 61% | [11]; at 1.2 µM -2% | [11]; at 3.7 µM -3% | [11]; at 11.0 µM -1% | [11]; at 33.0 µM 25% | [12]; at 1.2 µM -1% | [12]; at 3.7 µM 0% | [12]; at 11.0 µM 0% | [12]; at 33.0 µM 12% | [12]; at 100.0 µM 69% | [13]; at 1.2 µM -4% | [13]; at 3.7 µM -5% | [13]; at 11.0 µM 3% | [13]; at 33.0 µM 25% | [14]; [17] -28% | [15]; at 1.2 µM -1% | [15]; at 3.7 µM -3% | [15]; at 11.0 µM -3% | [15]; at 33.0 µM 8% | [15]; at 100.0 µM 51%
active: [2]; at 100.0 µM 76% | [3]; at 100.0 µM 83% | [4]; at 50.0 µM 91.3% | [5]; at 100.0 µM 75% | [6]; at 100.0 µM 84% | [7]; at 50.0 µM 90.7% | [10]; at 50.0 µM 74.2% | [11]; at 100.0 µM 93% | [13]; at 100.0 µM 72% | [14]; [18] 88% | [14]; at 50.0 µM 82.5%

O=C1OC(C2=CC(=O)c3ccccc3C2=O)C(Cl)=C1Cl (stereo not drawn)
inactive: [16]; at 1.2 µM 3% | [16]; at 3.7 µM 15% | [16]; at 11.0 µM 46% | [2]; at 1.2 µM 3% | [2]; at 3.7 µM 13% | [2]; at 11.0 µM 47% | [3]; at 1.2 µM -1% | [3]; at 3.7 µM 0% | [3]; at 11.0 µM 1% | [3]; at 33.0 µM 12% | [3]; at 100.0 µM 24% | [4]; at 1.2 µM 0% | [4]; at 3.7 µM 1% | [4]; [17] 5% | [4]; at 11.0 µM 11% | [4]; at 33.0 µM 30% | [4]; [18] 44% | [4]; at 100.0 µM 47% | [5]; at 1.2 µM -1% | [5]; at 3.7 µM 6% | [5]; [17] 1% | [5]; at 11.0 µM 14% | [5]; at 33.0 µM 34% | [5]; [18] 47% | [5]; at 100.0 µM 56% | [6]; at 1.2 µM 0% | [6]; at 3.7 µM 4% | [6]; at 11.0 µM 12% | [6]; at 33.0 µM 37% | [6]; at 100.0 µM 69% | [7]; [17] 17% | [8]; at 1.2 µM -2% | [8]; at 3.7 µM -13% | [8]; at 11.0 µM -4% | [8]; at 33.0 µM 12% | [8]; at 100.0 µM 30% | [9]; [17] 0% | [9]; [18] 51% | [11]; at 1.2 µM 1% | [11]; at 3.7 µM 1% | [11]; at 11.0 µM 4% | [11]; at 33.0 µM 13% | [11]; at 100.0 µM 36% | [13]; at 1.2 µM 4% | [13]; at 3.7 µM 13% | [13]; at 11.0 µM 48% | [14]; [17] 11% | [15]; at 1.2 µM 31%
active: [16]; at 33.0 µM 89% | [16]; at 100.0 µM 91% | [2]; at 33.0 µM 81% | [2]; at 100.0 µM 82% | [4]; at 50.0 µM 86.3% | [5]; at 50.0 µM 80.9% | [7]; [18] 78% | [7]; at 50.0 µM 95.5% | [9]; at 50.0 µM 95.3% | [13]; at 33.0 µM 79% | [13]; at 100.0 µM 87% | [14]; [18] 77% | [14]; at 50.0 µM 94.8% | [15]; at 3.7 µM 79% | [15]; at 11.0 µM 92% | [15]; at 33.0 µM 95% | [15]; at 100.0 µM 94%
